High-throughput results (PubChem)
In the library only some 11% were active in any assay of this set; here they are far more common.
G9a inh: G9a (human) methyltransferase inhibition; Q96KQ7; G9a H3K9 monomethylation, AlphaScreen, 2 h; Potency, µM (top dose mostly 102 µM), usual class: inhibitors; 350,000 tested, 8.8% active; AID 504332; note: nearly all actives have a fitted effect of over 75% in size
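AlphaScreen detection with an anti-monomethyl H3K9 antibody quantified product after a 2 h room-temperature reaction containing 500 nM biotinylated H3K9 peptide, 20 µM SAM and 20 nM enzyme, which had been preincubated 15 min with compound.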
HP1b binding inh: blocks HP1-beta chromodomain binding to methylated histone tails. P83916. 390,000 tested, 0.56% active. Potency, µM (series often up to 114 µM), actives largely listed as inhibitors. AlphaScreen HP1-beta / biotin-H3K9me3 peptide binding; note: nearly all actives have a fitted effect of over 70% in size
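HP1-beta protein (50 nM final) preincubated 30 min at room temperature with biotinylated H3(1-18)K9me3 peptide (50 nM) in PBS pH 7.4, 0.01% Tween-20, then compound added for 30 min. AlphaScreen streptavidin donor/nickel chelate acceptor beads (10 ug/mL final), 30 min dark, luminescence read.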
VDR inh: blocks the human vitamin D receptor; P11473; VDR-SRC2-3 peptide fluorescence polarization, 2 h; Potency, µM, actives largely listed as inhibitors; 400,000 tested, 0.93% active; AID 504847
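Reagent solutions, kept cold and dark, are dispensed first; compounds are then pinned in at 23 nl, plates briefly spun, and incubated 2 h at ambient temperature. Inhibition of VDR–SRC2-3 peptide binding is read by fluorescence polarization.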
PLK1 PBD inh: PLK1 (human) polo-box domain binding inhibition; P53350; Plk1 PBD binding of FITC phosphopeptide, fluorescence polarization; Potency, µM, usual class: inhibitors; 360,000 tested, 2.8% active; note: series mostly up to about 57 µM; nearly all actives have a fitted effect of over 65% in size
JMJD2A Tudor inh: JMJD2A Tudor domain (human) inhibition | AlphaScreen JMJD2A-Tudor / H3K4me3 peptide binding | Potency, µM (doses to about 114 µM), actives largely listed as inhibitors | 390,000 tested, 4.4% active; note: nearly all actives have a fitted effect of over 50% in size
BAZ2B inh: inhibitors of human BAZ2B bromodomain. 360,000 tested, 4.4% active. Potency, µM (top dose mostly 114 µM), usual class: inhibitors. Q9UIF8. AlphaScreen BAZ2B-H3K14Ac peptide displacement; note: nearly all actives have a fitted effect of over 60% in size
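Protein-peptide AlphaScreen: BAZ2B 50 nM, b-H3K14Ac 50 nM, 1x PBS pH 7.4 + 0.01% Tween-20. Preincubation 30 min RT; cpd 30 min RT (top 110 uM); beads 20 min RT, light-protected.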
Large screens that a line does not name were inactive. Calls come from the whole dose curve; as a rule, active = well fitted curve in the direction sought with a large enough effect; inconclusive = small, poorly fitted or top-dose-only effect, or another doubt; inactive = no such curve, though single readings can be large; an effect the other way counts as inactive or inconclusive.

Nc1ccc(CCn2ccnc2)cc1	JMJD2A Tudor inh 79.4µM, BAZ2B inh 44.7µM
CN(C(=O)COC(=O)c1ccc([N+](=O)[O-])cc1)c1ccccc1	none
S=c1[nH]ccc2ccccc12	PLK1 PBD inh inconclusive (no result: G9a inh, BAZ2B inh)
CCOC(=O)c1ccc(NC(=O)CSc2ccc(-c3sc(C)nc3C)nn2)cc1	none (no result: PLK1 PBD inh)
CCN(CC(=O)Nc1ccc(OC)cc1)C(=O)c1ccc([N+](=O)[O-])cc1	VDR inh inconclusive, PLK1 PBD inh 6.7µM, JMJD2A Tudor inh 10µM
CS(=O)(=O)N(Cc1ccccc1)c1ccc(C(=O)N2CCN(c3cccc(Cl)c3)CC2)cc1	none
O=C(CCc1ccccc1)NCc1ccncc1	none
COc1ccc(S(=O)(=O)N2CCCCCC2)cc1NC(=O)CN1C(=O)NC(C)(c2ccccc2)C1=O (stereo not drawn)	G9a inh 15.8µM
COc1cccc(NC2=NCC(=O)N2Cc2cccs2)c1	G9a inh 50µM
CCc1cccc(CC)c1NC1=NS(=O)(=O)c2ccccc21	none (no result: PLK1 PBD inh)
O=C(C[n+]1ccccc1)N/N=C/c1cc(Br)ccc1F	JMJD2A Tudor inh inconclusive, BAZ2B inh 70.8µM
c1ccc(N=Nc2ccc3cccccc2-3)cc1	HP1b binding inh 3.98µM, JMJD2A Tudor inh 3.98µM (no result: G9a inh, BAZ2B inh)
O=C(Nc1cccc(C(=O)Nc2ccc(S(=O)(=O)O)c3cc(S(=O)(=O)O)cc(S(=O)(=O)O)c23)c1)Nc1cccc(C(=O)Nc2ccc(S(=O)(=O)O)c3cc(S(=O)(=O)O)cc(S(=O)(=O)O)c23)c1	G9a inh 0.6µM, VDR inh inconclusive (no result: HP1b binding inh, PLK1 PBD inh, JMJD2A Tudor inh, BAZ2B inh)
COc1cccc(-c2nc(-c3ccccn3)no2)c1OC	HP1b binding inh inconclusive, PLK1 PBD inh 7.5µM
CCCCN(CCCNC(=O)c1cc(Nc2ccc(OC)c(OC)c2)nc2ccccc12)Cc1ccccc1	G9a inh 11µM, HP1b binding inh inconclusive, JMJD2A Tudor inh 28µM (no result: PLK1 PBD inh, BAZ2B inh)
Cc1cc2oc(=O)cc(CSc3nnc(C)n3N)c2cc1C(C)C	none
CCN(CCCNC(=O)c1cc(Nc2ccc(OC)cc2OC)nc2ccccc12)c1cccc(C)c1	G9a inh inconclusive, JMJD2A Tudor inh inconclusive (no result: PLK1 PBD inh, BAZ2B inh)
Cc1cccc2cc(C(c3nnnn3CC3CCCO3)N3CCCC4(CCCCC4)C3)c(=O)[nH]c12 (stereo not drawn)	none (no result: HP1b binding inh, VDR inh, PLK1 PBD inh, JMJD2A Tudor inh)
Cc1cccnc1C(c1ccc(F)cc1)N(C)C(=O)C1CCN(CCOc2ccc(Cl)cc2Cl)CC1 (stereo not drawn)	none (no result: G9a inh, HP1b binding inh, VDR inh, JMJD2A Tudor inh, BAZ2B inh)
CCOc1ccc(NC(=O)CC2C(=O)N(c3cccc(C)c3)C(=O)N2Cc2ccco2)cc1 (stereo not drawn)	G9a inh inconclusive (no result: PLK1 PBD inh)
COc1ccc(NC(=S)N2CCN(S(=O)(=O)c3ccc(F)cc3)CC2)cc1	none (no result: G9a inh)
Clc1cccc(OCCCN2CCCC2)c1Cl	G9a inh inconclusive, HP1b binding inh inconclusive, JMJD2A Tudor inh 20µM
Cn1c(SCC(=O)c2ccccc2)nnc1-c1cnccn1	G9a inh 20µM, HP1b binding inh inconclusive, VDR inh inconclusive, JMJD2A Tudor inh 25µM, BAZ2B inh inconclusive
CSc1ccccc1OCc1cc(C(=O)N2CCN(c3ncccn3)CC2)no1	G9a inh 56µM, JMJD2A Tudor inh inconclusive
CNC(=O)Nc1cc(C)nn1C	VDR inh inconclusive, PLK1 PBD inh 19µM, JMJD2A Tudor inh inconclusive
COc1ccc(NCc2cccn2-c2nnc(N3CCOCC3)s2)c(OC)c1	G9a inh inconclusive (no result: PLK1 PBD inh)
O=C(O)CC(CCc1ccccc1)OC1OC(CO)C(O)C(O)C1O (stereo not drawn)	G9a inh inconclusive, HP1b binding inh inconclusive, JMJD2A Tudor inh 8.9µM, BAZ2B inh inconclusive
CCCCN(C(=O)c1ccccc1Br)C1CCS(=O)(=O)C1 (stereo not drawn)	VDR inh inconclusive
O=C(NN=C1C2CC3CC(C2)CC1C3)c1cc(Cl)ccc1O	none
COc1ccc(/C=N/N2CCN(c3ccccc3OC)CC2)cc1OC	G9a inh 44.7µM, JMJD2A Tudor inh inconclusive, BAZ2B inh inconclusive
COc1ccc(N2CCN(C(=O)CCNS(=O)(=O)c3ccc(C)cc3)CC2)cc1	G9a inh 50µM
